# High-throughput results as filed in PubChem BioAssay.
# Hits are enriched below; roughly 1.8% of the tested compounds scored in any of these assays.
# PME-1 primary: blocks human protein phosphatase methylesterase 1; inhibition, % at 5.9 µM; Q9Y570; recombinant PME-1, FP-Rh probe fluorescence polarization; 0.53% of 320,000 active;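 active = inhibition above the campaign mean of all compounds plus 3 SD, cut at about 26% in these data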;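 note: competitive labeling of PME-1 active site by serine hydrolase directed probe; inhibitors block probe labeling so polarization falls and inhibition rises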
# Target sequence (Q9Y570 whole entry, looked up): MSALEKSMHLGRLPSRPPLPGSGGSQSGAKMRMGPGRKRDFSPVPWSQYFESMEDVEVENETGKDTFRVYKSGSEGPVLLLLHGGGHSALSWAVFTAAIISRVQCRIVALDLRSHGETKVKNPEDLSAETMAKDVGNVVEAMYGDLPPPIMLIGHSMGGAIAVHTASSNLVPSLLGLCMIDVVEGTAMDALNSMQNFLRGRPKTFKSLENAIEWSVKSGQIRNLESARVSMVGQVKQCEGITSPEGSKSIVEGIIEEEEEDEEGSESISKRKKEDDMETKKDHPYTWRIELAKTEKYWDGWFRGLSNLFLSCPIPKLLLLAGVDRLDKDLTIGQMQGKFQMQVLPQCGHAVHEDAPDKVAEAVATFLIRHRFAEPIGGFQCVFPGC
# GSTO1 counter: GSTO1 inhibition, counter-screen for RBBP9 inhibitors; P78417; recombinant GSTO1, activity-based probe fluorescence polarization; inhibition, % at 5.96 µM; 1.1% of 300,000 active;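 active = inhibition above the campaign mean inhibition plus 3 SD, cut at about 35% in these data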
# LYPLA1 counter: counter-screen for PME1 inhibitors: inhibitors of human LYPLA1; recombinant LYPLA1, FP-Rh probe fluorescence polarization; inhibition, % at 5.9 µM; 0.16% of 320,000 active; AID 2174;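 active = inhibition above the mean of all tested compounds plus 3 SD, set per campaign, cut at about 14% in these data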;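 note: inhibitors block serine hydrolase probe labeling of LYPLA1 so polarization falls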
# Fam108B inh: Fam108B inhibition, counter-screen for RBBP9 inhibitors; recombinant Fam108B, FP-Rh probe fluorescence polarization; inhibition, % at 9.51 µM; 0.33% of 300,000 active;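 active = inhibition above the screen mean inhibition plus 3 SD, computed separately per campaign, cut at about 18% in these data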;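 note: inhibitors lower polarization as less probe binds the enzyme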
# LYPLA2 inh: blocks human lysophospholipase 2, a PME1 counter-screen. O95372. inhibition, % at 5.9 µM. recombinant LYPLA2, FP-Rh probe fluorescence polarization. 0.38% of 320,000 active;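 active = inhibition above the screen-wide mean plus 3 SD, limit set per campaign, cut at about 26% in these data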
# Target sequence (O95372 whole entry, looked up): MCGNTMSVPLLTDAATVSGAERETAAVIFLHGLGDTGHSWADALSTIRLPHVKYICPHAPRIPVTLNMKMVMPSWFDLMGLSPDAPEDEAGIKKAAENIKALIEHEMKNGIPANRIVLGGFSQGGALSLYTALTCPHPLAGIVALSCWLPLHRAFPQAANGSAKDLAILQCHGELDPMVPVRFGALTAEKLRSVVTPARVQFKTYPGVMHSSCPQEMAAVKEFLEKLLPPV
# PAD4 FP inh: PAD4 (human) enzyme inhibition. Q9UM07. recombinant PAD4, RCA probe fluorescence polarization. inhibition, % at 6.36 µM. 0.41% of 330,000 active;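 active = percent inhibition above a cutoff equal to the mean of all tested compounds plus 3 SD, cut at about 15% in these data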
# LYPLA2 confirm: counter-screen for PME1 inhibitors: confirmation of human LYPLA2 inhibitors; AID 2232; inhibition, % at 5.9 µM; recombinant LYPLA2, FP-Rh probe fluorescence polarization; shares compounds with LYPLA2 inh; 72% of 1,100 active;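 active = mean inhibition across replicates above the hit cutoff set in the primary screen, cut at about 26% in these data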;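 note: blocked labeling of the enzyme by serine hydrolase FP-Rh probe lowers polarization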
# LYPLA2 ABPP: inhibitors of human LYPLA2; shares compounds with LYPLA2 inh; rhLYPLA2 in mouse brain proteome, gel ABPP FP-Rh; inhibition, % at 20 µM; 30% of 150 active; AID 652029;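 active = inhibition of LYPLA2 enzyme probe labeling above about 50%, limit read from the data; inactive = inhibition below that limit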;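 note: loss of FP-Rh probe labeling of the LYPLA2 gel band measured as band density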
# Numbers stand for hits; 0 = inactive; - = not tested or not shown.
SMILES,PME-1 primary,GSTO1 counter,LYPLA1 counter,Fam108B inh,LYPLA2 inh,PAD4 FP inh,LYPLA2 confirm,others
COc1cccc(CNCCO)c1OCc1ccccc1Cl,0,0,0,0,0,0,-,
Cc1ccc2nc(NCc3ccccc3)c(C=NCc3cccnc3)c(=O)n2c1,0,0,0,0,0,0,-,
COc1cc(/C=N\NC(=O)c2ccccc2F)ccc1Oc1ccc([N+](=O)[O-])cn1,0,0,0,0,30.6,0,0,
O=C(Nc1ccc(S(=O)(=O)N2CCOCC2)cc1)c1c(F)cccc1F,0,0,0,0,0,0,-,
O=C(Cn1cc(C(F)(F)F)ccc1=O)N1CCc2ccccc2C1,0,-,0,-,0,0,-,
O=C1C2CCCCN2C(=O)N1CCCCN1CCN(c2ccc([N+](=O)[O-])cc2)CC1 (centres undefined),0,0,0,0,31,0,0,
Cc1cc(C)nc(SCc2nnc(SCC(=O)Nc3nc(-c4ccccc4)cs3)n2C)n1,0,0,0,0,0,0,-,
Clc1cccc(C2Nc3cccc4cccc(c34)N2)c1,0,0,0,0,0,0,-,
CCOc1ccc(C(=O)NC(=S)Nc2ccc(N3CCCCC3)cc2)cc1[N+](=O)[O-],0,0,0,0,0,0,-,
O=C(Cn1cnc2ccccc2c1=O)c1ccc(OC(F)F)cc1,0,0,0,0,52,0,67,LYPLA2 ABPP=70
O=C(NCc1cccnc1)c1ccc(NC(=O)c2ccc([N+](=O)[O-])cc2)cc1,0,0,0,0,37.4,0,30.4,
O=C(Nc1ccc(S(=O)(=O)N2CCOCC2)cc1)c1cc(S(=O)(=O)N2CCOCC2)ccc1Cl,0,0,0,0,39.5,0,38.5,
O=C(Nc1cccc(Oc2ccc(C(=O)O)c(C(=O)O)c2)c1)c1ccc(-c2ccccc2)cc1,0,0,0,0,54.0,0,39.6,
O=C1N(Cc2cccnc2)C[C@@H]2C[C@@H](c3cccc(Oc4ccccc4)c3)N3CCC[C@@]123,0,0,0,0,27,0,0,
Clc1ccc(/C=C/c2nc(Cl)c(-c3ccc(Cl)cc3)c(Cl)n2)cc1,0,0,0,0,0,0,-,
CC(C)CCn1c(=O)c2sccc2n2c(CCCC(=O)N3CCC(N4CCCCC4)CC3)nnc12,0,0,0,0,28,0,0,
CN(Cc1nc(-c2ccccn2)no1)S(=O)(=O)c1ccc(Cl)cc1,0,0,0,0,28,0,26,
Cc1nn(C)cc1CN(C)C(=O)c1nn2c(c1Cl)NC(c1cccs1)CC2C(F)(F)F (centres undefined),0,0,0,0,0,0,-,
CS(=O)(=O)c1ccc(-c2sc3ccccc3c2C(=O)NCCCN2CCOCC2)cc1,-,-,-,-,-,0,-,
Cc1cc(/C=C2\SC(=O)N(CC(=O)Nc3ccccc3F)C2=O)c(C)n1C,0,0,0,0,42,0,26,
Cc1ccc2nc(NCc3ccco3)c(C=NCc3ccco3)c(=O)n2c1,0,0,0,0,32,0,0,
Cc1c(C(=O)Oc2ccc(F)cc2)sc2ncn(Cc3cccc(F)c3)c(=O)c12,0,0,0,0,35,0,30,
C[C@H](NC(=O)OC(C)(C)C)C(=O)NCC1CCC(C(=O)N[C@@H](Cc2ccccc2)C(=O)O)CC1 (some centres undefined),0,0,0,0,0,0,-,
CCCCC1CCC(c2nc(-c3ccccn3)no2)CC1 (centres undefined),0,0,0,0,28.6,0,37.6,
O=[N+]([O-])c1ccc(Oc2cccc(Br)c2)c2ccncc12,0,0,0,0,81,0,79,LYPLA2 ABPP=57
SMILES,PME-1 primary,GSTO1 counter,LYPLA1 counter,Fam108B inh,LYPLA2 inh,PAD4 FP inh,LYPLA2 confirm,others
CCOC(=O)C(Sc1cc(C)nc(N)n1)C(C)=O (centres undefined),0,0,0,0,0,0,-,
COC(=O)/C=c1/sc2nc3ccccc3n2c1=O,0,0,0,0,0,0,-,
COc1ccc(CNc2nc3ccccc3n2C)c(OC)c1,0,0,0,0,0,0,-,
COC(=O)N/N=C/c1ccccc1OCCOc1ccc(OC)cc1,0,0,0,0,35,0,42,
COc1cc(-c2c(C#N)c(N)nc(SCc3ccncc3)c2C#N)cc(OC)c1OC,0,0,0,0,35,0,29,
CCCCCNCc1ccc(Cl)cc1,0,0,0,0,0,0,-,
Cc1cccc(NC(=O)CN2C(=O)S/C(=C\c3cc(C)n(C)c3C)C2=O)c1,0,0,0,0,57,0,77,LYPLA2 ABPP=60
COc1cccc(COC(=O)Cc2ccc(S(=O)(=O)N3CCOCC3)s2)c1OC,0,-,0,-,0,0,-,
Cc1nc(C(=O)NC2CCOCC2)sc1C1(C)CC(c2cccc([N+](=O)[O-])c2)=NO1 (centres undefined),0,0,0,0,34.4,0,44.5,
COc1ccc(NC(=S)N2CCN(c3ccc([N+](=O)[O-])cc3)CC2)cc1OC,0,0,0,0,36,0,29,
COc1cc(/C=C(\C#N)C(=O)NCc2ccccc2)ccc1OCc1ccc(C(=O)O)cc1,0,0,0,0,41,0,29,
CC(=O)C[C@H]1c2cc(C(F)(F)F)ccc2S(=O)(=O)N1c1ccc(N(C)C)cc1,0,0,0,0,0,0,-,
O=C(Nc1cccc(C(F)(F)F)c1)c1cc[n+]([O-])cc1,0,0,0,0,0,0,-,
COc1cc(SC)ccc1C(=O)NCCc1ccccc1,0,0,0,0,0,0,-,
COc1cc(C(=O)NC(=S)Nc2ccc(Cc3ccncc3)cc2)cc(OC)c1OC,0,0,0,0,26,0,0,
CCCCCCC[N+](CC)(CC)CCCCc1ccc(Cl)cc1,0,0,0,0,35,0,30,
O=S(=O)(c1cccc(C(F)(F)F)c1)c1ccc(O)cn1,0,0,0,0,0,0,-,
CCCCN(C(=O)c1cc(Cl)nc2ccccc12)c1c(N)n(Cc2ccccc2)c(=O)[nH]c1=O,0,0,0,0,0,0,-,
N#C/C(=C\c1ccc(N2CCOCC2)c([N+](=O)[O-])c1)c1nc2ccccc2[nH]1,0,0,0,0,31,0,53,
Cc1nn(C)c(C)c1CN(C)C(=O)c1cc2n(n1)C(C(F)(F)F)CC(c1cccs1)N2 (centres undefined),0,0,0,0,26,0,0,
O=C(c1cc2c(s1)CCCCC2)N1CCN(c2ncccn2)CC1,0,0,0,0,0,0,-,
COc1ccc(N2CCN(S(=O)(=O)c3cnc[nH]3)CC2)cc1,0,0,0,0,0,0,-,
